Compounds with a hit are over-represented: about 27% of the library has one in this group of screens.
sEH inhibitor: soluble epoxide hydrolase inhibitors, primary screen, biochemical, human sEH; Bifunctional epoxide hydrolase 2 (Homo sapiens), P34913; recombinant human sEH enzymatic activity assay; inhibition, % at 2 µM; 91,000 compounds, 0.34% hits; AID 707, 2007; in the data active means inhibition above about 80%
CYP2C19 activ: human CYP2C19 activators, primary screen, biochemical, luminescence; Cytochrome P450 2C19 (Homo sapiens), P33261; recombinant CYP2C19, luciferin-H EGE luminescence; hits give high values; 0 = fully inhibited enzyme, 1 = untreated enzyme; activation factor at 5 µM; 96,000 tested, under 10 active; AID 1025, 2008;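 active means activation factor of at least 2 at 5 µM in the primary screen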
Target sequence (P33261 whole entry, looked up): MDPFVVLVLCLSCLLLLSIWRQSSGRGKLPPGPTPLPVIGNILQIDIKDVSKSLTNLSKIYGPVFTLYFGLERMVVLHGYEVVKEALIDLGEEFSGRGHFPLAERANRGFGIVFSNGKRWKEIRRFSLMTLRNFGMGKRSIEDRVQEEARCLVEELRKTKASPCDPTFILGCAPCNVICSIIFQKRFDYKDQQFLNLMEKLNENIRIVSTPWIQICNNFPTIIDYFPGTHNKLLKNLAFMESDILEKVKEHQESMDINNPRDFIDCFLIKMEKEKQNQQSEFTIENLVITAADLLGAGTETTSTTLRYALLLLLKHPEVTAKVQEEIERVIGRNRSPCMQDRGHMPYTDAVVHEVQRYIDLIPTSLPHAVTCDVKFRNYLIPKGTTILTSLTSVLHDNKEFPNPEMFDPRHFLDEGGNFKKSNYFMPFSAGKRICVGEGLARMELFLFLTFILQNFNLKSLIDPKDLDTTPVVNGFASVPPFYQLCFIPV
CYP2C9 inhib: blockers of cytochrome P450 2C9 activity – biochemical, luminescence, ADME assay, primary screen; CYP2C9 Supersomes, luciferin-H conversion; P11712; inhibition, % at 5 µM; 96,000 compounds, 20% hits;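 active means blocking of liver enzyme CYP2C9 beyond about 50% at 5 µM, limit read from the data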
sEH act: soluble epoxide hydrolase activators, primary screen, biochemical, human sEH; Bifunctional epoxide hydrolase 2 (Homo sapiens), P34913; purified human sEH enzymatic activity, activator screen; activation, % at 2 µM; 91,000 compounds, 0.04% hits; in the data active means activation above about 37%
CYP2C9 activ: human CYP2C9 activators, primary screen, biochemical, luminescence; recombinant CYP2C9, luciferin-H conversion; hits give high values; factor 1 = untreated enzyme, 0 = blocked; activation factor at 5 µM; 96,000 compounds, 1.4% hits;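 active means activation factor of 2 or more for CYP2C9 at a 5 µM dose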
CYP2C19 inh: blockers of cytochrome P450 2C19 activity – biochemical, luminescence, ADME assay, primary screen; P33261; CYP2C19 Supersomes, luciferin-H EGE luminescence, 30 min; inhibition, % at 5 µM; 96,000 compounds, 21% hits; AID 778, 2007;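 active means CYP2C19 inhibition above a set limit at 5 µM in the primary screen, cut at about 50% in these data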
Numbers stand for hits.

For Cc1ccccc1NC(=O)CSc1nc2ccccc2o1 the results were sEH inhibitor inactive, CYP2C19 activ inactive, CYP2C9 inhib inactive, sEH act inactive, CYP2C9 activ inactive and CYP2C19 inh 59.
For CCOc1ccc2noc3c2c1C(=O)c1ccccc1-3 the results were sEH inhibitor inactive, CYP2C19 activ inactive, CYP2C9 inhib inactive, sEH act inactive, CYP2C9 activ inactive and CYP2C19 inh inactive.
Screening COc1ccc(N2CCN(C(=O)CCCn3c(=S)[nH]c4cc5c(cc4c3=O)OCO5)CC2)cc1 returned CYP2C19 activ inactive, CYP2C9 inhib 74.0, CYP2C9 activ inactive and CYP2C19 inh inactive.
For Cc1c(/C=C(\C#N)c2nn(-c3ccccc3)c(N)c2C#N)c2ccccc2n1Cc1ccc(F)cc1 the results were sEH inhibitor inactive, CYP2C19 activ inactive, CYP2C9 inhib inactive, sEH act inactive, CYP2C9 activ inactive and CYP2C19 inh inactive.
For CCOC(=O)Cn1c(=NC(=O)CSC(C)=O)sc2cc(F)ccc21 the results were sEH inhibitor inactive, CYP2C19 activ inactive, CYP2C9 inhib inactive, sEH act inactive, CYP2C9 activ inactive and CYP2C19 inh inactive.
`COc1ccc(NCc2cc3cc(OC)ccc3[nH]c2=O)cc1` gave CYP2C19 activ inactive, CYP2C9 inhib inactive, CYP2C9 activ inactive and CYP2C19 inh 52.
Screening CC(C)N(C(=O)CSc1nc2ccccc2n1Cc1ccc(F)cc1)C(C)C returned sEH inhibitor inactive and sEH act inactive.
O=C(Nc1cc(Cl)ccc1Cl)C1CC(=O)N(c2ccc(Br)cc2)C1 (stereo not drawn) was read as sEH inhibitor inactive, CYP2C19 activ inactive, CYP2C9 inhib inactive, sEH act inactive, CYP2C9 activ inactive and CYP2C19 inh inactive.
Screening Cc1ccc(N2C(=O)c3n[nH]c(C)c3C2c2ccco2)cc1 (stereo not drawn) returned sEH inhibitor inactive, CYP2C19 activ inactive, CYP2C9 inhib inactive, sEH act inactive, CYP2C9 activ inactive and CYP2C19 inh inactive.
Screening C=CCN(CC=C)C(=S)NC(=O)c1ccc(OC)c(Br)c1 returned sEH inhibitor inactive, CYP2C19 activ inactive, CYP2C9 inhib inactive, sEH act inactive, CYP2C9 activ inactive and CYP2C19 inh 74.2.
`CCN(CC)S(=O)(=O)c1ccc2c3c(cccc13)C(=O)N2` gave CYP2C19 activ inactive, CYP2C9 inhib inactive, CYP2C9 activ inactive and CYP2C19 inh 89.
Screening N#CC1=C2SCC(O)(c3ccccc3)N2C(=O)CC1c1cccs1 (stereo not drawn) returned CYP2C19 activ inactive, CYP2C9 inhib 99.3, CYP2C9 activ inactive and CYP2C19 inh 81.6.
For CCSc1ncc(/C=N/Nc2ccc(Cl)cc2)n1C the results were sEH inhibitor inactive, CYP2C19 activ inactive, CYP2C9 inhib inactive, sEH act inactive, CYP2C9 activ inactive and CYP2C19 inh inactive.
`COc1ccc(Cl)cc1NC(=O)c1ccoc1C` gave sEH inhibitor inactive, CYP2C19 activ inactive, CYP2C9 inhib inactive, sEH act inactive, CYP2C9 activ 2.6 and CYP2C19 inh inactive.
CCc1nccn1S(=O)(=O)c1cc(Br)ccc1OC was read as sEH inhibitor inactive, CYP2C19 activ inactive, CYP2C9 inhib inactive, sEH act inactive, CYP2C9 activ inactive and CYP2C19 inh 97.
For CC(=O)Nc1nc(SCc2ccc(Cl)cc2Cl)n[nH]1 the results were sEH inhibitor inactive, CYP2C19 activ inactive, CYP2C9 inhib inactive, sEH act inactive, CYP2C9 activ inactive and CYP2C19 inh inactive.
Screening CC(C)(CNC(=O)c1cc2ccccc2o1)N1CCOCC1 returned CYP2C19 activ inactive, CYP2C9 inhib inactive, CYP2C9 activ inactive and CYP2C19 inh inactive.
CCOC(=O)c1ccc(NC(=O)CCOc2ccccc2)cc1 was read as sEH inhibitor inactive, CYP2C19 activ inactive, CYP2C9 inhib 55.3, sEH act inactive, CYP2C9 activ inactive and CYP2C19 inh inactive.
N#CC1=C(SCC(=O)Nc2ccccc2)NC(=O)CC1c1ccc(O)cc1 (stereo not drawn) was read as sEH inhibitor inactive, CYP2C19 activ inactive, CYP2C9 inhib inactive, sEH act inactive, CYP2C9 activ inactive and CYP2C19 inh 70.9.
`Cc1sc(NC(=O)c2ccco2)c(C(c2cccnc2)N2CCCC2)c1C` (stereo not drawn) gave CYP2C19 activ inactive, CYP2C9 inhib 53, CYP2C9 activ inactive and CYP2C19 inh inactive.
`Cc1ccccc1Cn1nnc(-c2ccc3c(c2)OCO3)n1` gave sEH inhibitor inactive and sEH act inactive.
Screening COc1cc(C(=O)Nc2nnc(-c3sccc3C)s2)cc(OC)c1OC returned sEH inhibitor inactive, CYP2C19 activ inactive, CYP2C9 inhib inactive, sEH act inactive, CYP2C9 activ inactive and CYP2C19 inh inactive.
CCN(CC)CCn1c2ccccc2c2nc(C)sc21 was read as sEH inhibitor inactive, CYP2C19 activ inactive, CYP2C9 inhib inactive, sEH act inactive, CYP2C9 activ inactive and CYP2C19 inh inactive.
Screening CCOC(=O)c1c(C)[nH]c(=S)c(C#N)c1-c1ccc(OC)cc1 returned sEH inhibitor inactive, CYP2C19 activ inactive, CYP2C9 inhib 78, sEH act inactive, CYP2C9 activ inactive and CYP2C19 inh inactive.
`O=C(NCc1cccnc1)C1CCCN(S(=O)(=O)c2ccccc2)C1` (stereo not drawn) gave sEH inhibitor inactive, CYP2C19 activ inactive, CYP2C9 inhib 83, sEH act inactive, CYP2C9 activ inactive and CYP2C19 inh 87.
`CCC1CCc2c(sc(NC(=O)c3ccoc3C)c2C(N)=O)C1` (stereo not drawn) gave sEH inhibitor inactive, CYP2C19 activ inactive, CYP2C9 inhib inactive, sEH act inactive, CYP2C9 activ inactive and CYP2C19 inh inactive.
`O=C(COC(=O)c1ccc(S(=O)(=O)Nc2ccccc2)cc1)NCc1ccco1` gave sEH inhibitor inactive, CYP2C19 activ inactive, CYP2C9 inhib 75.1, sEH act inactive, CYP2C9 activ inactive and CYP2C19 inh inactive.
For Nc1c2c(nc3ccc(Br)cc13)N(c1ccccc1)CC2 the results were sEH inhibitor inactive, CYP2C19 activ inactive, CYP2C9 inhib 87, sEH act inactive, CYP2C9 activ inactive and CYP2C19 inh 89.

Source: PubChem (several laboratories)
